This is one part of a sample in which hits are shown more often than they occur.
RBX1-CUL1 inh: human ROC1-CUL1 E3 ligase inhibition; P62877+Q13616; in vitro K48 di-Ub FRET, acceptor:donor ratio, 45 min; inhibition, % at 10 µM; 140,000 compounds, 0.6% hits; AID 1347404; in the data active means inhibition above about 25%
Target sequence (P62877 whole entry, looked up): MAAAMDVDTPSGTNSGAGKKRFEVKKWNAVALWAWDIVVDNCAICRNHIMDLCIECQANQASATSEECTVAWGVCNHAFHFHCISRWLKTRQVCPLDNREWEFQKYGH
Target sequence (Q13616 whole entry, looked up): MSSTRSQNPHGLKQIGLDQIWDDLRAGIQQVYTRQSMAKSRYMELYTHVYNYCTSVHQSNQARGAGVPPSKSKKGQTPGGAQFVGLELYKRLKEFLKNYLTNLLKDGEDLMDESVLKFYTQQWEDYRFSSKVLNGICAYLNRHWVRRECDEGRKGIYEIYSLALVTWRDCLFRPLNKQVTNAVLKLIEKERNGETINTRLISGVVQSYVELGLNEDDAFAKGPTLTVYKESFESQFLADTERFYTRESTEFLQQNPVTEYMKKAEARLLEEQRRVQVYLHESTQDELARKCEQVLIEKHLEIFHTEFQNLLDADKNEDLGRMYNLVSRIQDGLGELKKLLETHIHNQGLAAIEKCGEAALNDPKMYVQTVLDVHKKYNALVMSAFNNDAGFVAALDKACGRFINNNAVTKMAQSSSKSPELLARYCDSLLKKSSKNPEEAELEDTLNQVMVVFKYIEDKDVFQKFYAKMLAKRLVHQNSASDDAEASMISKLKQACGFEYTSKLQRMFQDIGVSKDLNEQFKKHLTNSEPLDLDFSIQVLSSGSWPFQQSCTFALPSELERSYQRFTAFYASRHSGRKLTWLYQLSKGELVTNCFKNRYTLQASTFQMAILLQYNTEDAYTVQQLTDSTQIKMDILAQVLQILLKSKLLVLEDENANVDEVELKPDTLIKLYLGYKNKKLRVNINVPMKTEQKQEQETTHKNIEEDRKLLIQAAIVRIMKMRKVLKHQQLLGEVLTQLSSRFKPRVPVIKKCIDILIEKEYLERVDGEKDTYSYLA
Numbers stand for hits; - = inactive.

SMILES	RBX1-CUL1 inh
NS(=O)(=O)c1ccc(NCc2ccccc2OCc2ccccc2F)cc1	-
O=C(O)c1cccc(-c2ccc(/C=c3/sc4n(c3=O)C(c3cccc(F)c3)C3=C(N=4)c4ccccc4CC3)o2)c1 (centres undefined)	73
COc1cc(/C=C2/SC(=Nc3ccccc3C)NC2=O)c(Br)c(Br)c1O	-
O=C1N=C2SC3C(=O)N(c4ccc(Br)cc4)C(=O)C3C(/C=C/c3ccccc3)C2S1 (centres undefined)	-
O=C(Oc1cccc2cccnc12)c1ccc(Cl)c([N+](=O)[O-])c1	-
O=C(NC1(C(Cl)(Cl)Cl)Oc2cc(Cl)c(Cl)cc2O1)Sc1ccccc1	49
Cc1ccc2nc(-c3c(-c4ccccc4)c4cc(Cl)ccc4[nH]c3=O)cc(-c3ccccc3)c2c1	-
COc1cc(/C=N/NC(=O)CSc2nnc(-c3ccc(C)cc3)n2C)ccc1O	27
CCOC(=O)C(CCCCn1cnc2c(Cl)ncnc21)(NC=O)C(=O)OCC	-
CCn1ncc(Br)c1C(=O)Nc1ccc(-c2nc3ccc(C)cc3s2)cc1	-
Brc1ccc(Br)nc1	-
C=C(C)Cn1c(=O)c2c(nc3n(-c4ccccc4N)c(C)cn23)n(C)c1=O	-
COC(=O)CC1Sc2ccc(OC)cc2NC1=S (centres undefined)	-
Cc1ccc(C)c(OCc2cc(C(=O)N3CCCC4(CCCN(C)C4)C3)no2)c1 (centres undefined)	-
COc1ccc(Br)cc1/C=C1/C(=O)NN(c2cccc(Cl)c2)C1=O	89
CN(CC1COCCO1)C1CCN(c2ccc(NC(=O)CCCCc3ccccc3)cc2)CC1 (centres undefined)	-
COc1cc(Br)c(Br)c(C=Nc2ccc(NC(=O)c3ccccc3Br)cc2)c1O	-
O=C(c1ccccc1)c1ccc(-c2[nH]c(-c3cccc(I)c3)nc2-c2ccccc2)cc1	-
CC1(C)C(=O)OC(c2ccc(Cl)cc2Cl)C2(CCCCC2)C1=O (centres undefined)	-
COc1cccc(CN2CCCC3(CCN(C(=O)c4cnc(C)cn4)C3)C2)c1 (centres undefined)	-
COC(=O)COc1ccccc1/C=C1\C(=O)NC(=O)N(c2ccc(C34CC5CC(CC(C5)C3)C4)cc2)C1=O	41
O=C1CC(=O)c2sc3nc(-c4ccccc4)ccc3c2N1	-
COc1cccc(CCC2CCCN(C(=O)CSC)C2)c1 (centres undefined)	-
CC1=NN(c2ccc(F)cc2)C(=O)/C1=C/c1ccc2c(c1)n(C)c(=O)n2C	-
CCCC(C(=O)O)N1C(=O)/C(=C/C(C)=C/c2ccccc2)SC1=S (centres undefined)	29
SMILES	RBX1-CUL1 inh
NCc1ccccc1Sc1ccc(Cl)cc1	31
CC(=O)N1CCc2cc(S(=O)(=O)NC(CC(C)C)C(=O)NCc3ccccc3)ccc21 (centres undefined)	-
CCCN1CCN(C(=O)C(C)(C)Oc2ccc(C)cc2)CC1	-
Cc1nn(C)cc1/C=C1\SC(=S)NC1=O	-
CSc1ccc(CNc2ccc([N+](=O)[O-])cc2C)cc1	-
CCCCN1N=C(C)Cn2c1nc1c2c(=O)n(CCC)c(=O)n1C	-
Cc1ccc(C)c(N2CCN(C(=O)CCc3nnc(-c4cc(C)on4)o3)CC2)c1	-
CCCCCCCC1=NN2C(=N)/C(=C/c3ccc(-c4cccc(C(=O)O)c4)o3)C(=O)N=C2S1	97
CCCOc1cc(C2c3c(n[nH]c3-c3ccc(Cl)cc3)OC(=N)C2C#N)ccc1OC (centres undefined)	-
CC(C)CC(=O)Nc1cccc(Cl)c1N1CCN(C(=O)C(C)C)CC1	-
CN1/C(=C\C(=O)CCCCC(=O)/C=C2/N(C)c3ccccc3C2(C)C)C(C)(C)c2ccccc21	-
Cc1ccc(C(=O)O)cc1-c1ccc(/C=C2\SC(=O)N(CC(=O)N3CCOCC3)C2=O)o1	-
CCC1CCc2nc3sc(C(=O)Nc4ccc(OC)c(OC)c4)c(N)c3cc2C1 (centres undefined)	-
O=C(NCc1ccccn1)C1CCCN(C2CCN(CC3CCCC3)CC2)C1 (centres undefined)	-
Cc1ccc(C)n1-c1cccc(Cl)c1Cl	-
CC(=O)Nc1sc2c(c1C(=O)c1ccccc1)CCCC2	-
COc1ccc(CCn2c(O)cc3nn(-c4nc5ccccc5s4)c(=O)c-3c2C)cc1	80
O=C1N=C2SC3C(=O)N(c4ccc(Cl)cc4)C(=O)C3C(/C=C/c3ccccc3)C2S1 (centres undefined)	-
N#CC(CC1=Nc2ccccc2C1=O)C(N)=NC1CCCCC1 (centres undefined)	71
CCc1c(C)[nH]n(-c2nc3ccccc3s2)c1=O	-
N=C1CC(=O)NC(SCC(=O)O)=N1	-
Oc1ccc(NCc2ccccc2OCc2ccccc2F)cc1	-
CCOC(=O)NC1(C(Cl)(Cl)Cl)Oc2ccc(Cl)cc2O1 (centres undefined)	-
CCCOc1ccc(C(=O)C2C(=O)C(=O)N(CCN(C)C)C2c2ccc(N(C)C)cc2)c(C)c1 (centres undefined)	-
CCN=C1CC=CC=C(C(=O)/C=C/c2ncccc2C)C1=O	35.8
SMILES	RBX1-CUL1 inh
COc1c(I)cc(I)cc1/C=C1/C(=O)NN(c2ccc(Cl)cc2)C1=O	47
COc1cc(/C=C2/C(=O)N(c3ccc(Cl)c(Cl)c3)N=C2C)cc(OC)c1O	-
O=c1[nH]c(=S)[nH]c2nc3c(c(-c4cccs4)c12)-c1ccccc1CCC3	-
COc1ccc(NC(c2ccccn2)c2ccc3cccnc3c2O)cc1 (centres undefined)	-
COC(c1ccc2c(c1)CN(C(=O)c1cccc(C#CC(C)(C)O)c1)CCO2)C1CCCCC1 (centres undefined)	-
Cn1cccc1/C=C1/C(=O)ON=C1c1ccccc1	-
Oc1ccc(NCc2cc(Cl)ccc2OCc2ccccc2F)cc1	30
CC(C)N1C(=O)/C(=C\c2ccc(N(C)C)cc2)C(=O)N(Cc2ccco2)C1=O	-
O=C(NC1(C(F)(F)F)NC(=O)N(c2ccc(OC(F)(F)F)cc2)C1=O)c1cccs1 (centres undefined)	-
O=C(/C=C/c1ccc(Cl)c(Cl)c1)NCCC1=CCCCC1	-
c1ccc2c(c1)CCN(C1CCCN(CCCn3cccn3)C1)C2 (centres undefined)	-
COC(=O)c1cccc(-c2ccc(/C=C3/C(=O)NN(c4cccc(Cl)c4)C3=O)o2)c1	-
C#CCOc1ccc(/C=C2\C(=O)N(c3ccc(C(=O)OCC)cc3)N=C2C(F)(F)F)cc1OCC	41
O=S(=O)(c1ccccc1)N(c1c(Cl)cc(Cl)cc1Cl)S(=O)(=O)c1ccccc1	-
O=C(O)CN1C(=O)/C(=C/c2ccccc2C(F)(F)F)SC1=S	-
CC(C)c1cccc(OCCOCCN2CCNCC2)c1	-
COc1ccccc1/C=C1\Oc2cccc(OC)c2C1=O	-
COc1ccccc1/C=C1/C(=O)NN(c2ccc(Br)cc2)C1=O	-
CCCOC(=O)c1c(-c2ccc(F)cc2)csc1NC(=O)c1cc2ccccc2oc1=O	-
O=S(=O)(NCc1ccc2c(c1)OCO2)c1cccc(F)c1	-
O=C1C=C2c3ccccc3-c3ccccc3N2C(=O)C1c1ccccc1 (centres undefined)	-
CN(C)CC1=Nc2ccccc2C1=O	-
Cc1ccc(-c2n[nH]c(=S)n2/N=C/C=C/c2ccco2)cc1	-
Cc1cc(/C=c2/sc3n(c2=O)C(c2ccc(F)cc2)C2=C(N=3)c3ccccc3CC2)c(C)n1-c1ccc(C(=O)O)cc1 (centres undefined)	-
C=CCc1cc(/C=C2\C(=O)NC(=O)N(c3ccc(Br)c(C)c3)C2=O)cc(OCC)c1O	-
COC1(OC)C(C=Cc2ccc(C)cc2)C(C#N)(C#N)C1(OC)OC (centres undefined)	-
CCOc1ccc(NC(=O)CN2CCN(C3CCCCC3)C(=O)C2=O)cc1	58
N#CC(Cc1ccc(Cl)cc1)=NC(=O)c1ccccc1	-

Screening results deposited in PubChem by Pan Lab, Icahn School of Medicine at Mount Sinai.
